From PubChem BioAssay AID1209 (Sanford-Burnham Center for Chemical Genomics, 2008) come the findings set out here.

The whole screen tested about 190,000 compounds, of which about 810 (0.43%) were called active. The entries come from a sample that favours actives as a whole. Values without a mark were called inactive. Rule as the data show it: active = inhibition above about 50%; inactive = the rest.

Sequence of Mannose-6-phosphate isomerase (Homo sapiens) (P34949 whole entry, looked up): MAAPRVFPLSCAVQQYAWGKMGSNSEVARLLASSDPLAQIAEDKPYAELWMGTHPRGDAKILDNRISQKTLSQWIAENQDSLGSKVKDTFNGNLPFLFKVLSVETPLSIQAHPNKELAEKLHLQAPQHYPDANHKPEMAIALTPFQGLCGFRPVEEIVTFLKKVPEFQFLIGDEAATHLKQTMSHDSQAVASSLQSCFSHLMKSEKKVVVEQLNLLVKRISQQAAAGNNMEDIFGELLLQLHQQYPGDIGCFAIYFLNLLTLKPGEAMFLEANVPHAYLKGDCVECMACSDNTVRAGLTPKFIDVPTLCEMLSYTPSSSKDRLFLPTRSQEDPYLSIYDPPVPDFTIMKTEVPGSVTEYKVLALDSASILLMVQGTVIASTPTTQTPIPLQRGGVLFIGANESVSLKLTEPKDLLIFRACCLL

This assay has as its target Mannose-6-phosphate isomerase (Homo sapiens) (UniProt P34949). Briefly: MPI enzyme activity inhibition – biochemical, fluorescence intensity, coupled assay, primary screen (AID 1209).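 Also: plate controls were DMSO vehicle for no effect and wells lacking substrate for full effect.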 The following applies: purified PMI enzyme, at 20 µM, hits give high values.
`Cc1cc2oc(=O)cc(CN3CCCc4ccccc43)c2cc1C`: the inhibition is -11.2%. Take `O=C(COC(=O)[C@@H]1CCCN1S(=O)(=O)c1ccccc1F)Nc1ccc(OC(F)F)cc1`: the inhibition was 9.6%.

Take `CC(=O)N1C(=O)/C(=C2\SC(=S)N(c3c(C)n(C)n(-c4ccccc4)c3=O)C2=O)c2ccccc21`: the inhibition is 64.9% (active). The result for `O=C(O)CS(=O)(=O)CC(=O)NCc1cccc(C(F)(F)F)c1` reads -2.8%; that for `O=C(COC(=O)c1cccc(Cl)c1)Nc1cc(Cl)ccc1Oc1ccccc1`, 18.8%. As to `CCC(=O)c1c[nH]c(C(=O)NCCCn2ccnc2)c1`, the inhibition is 10.2%.

As for `S=C(c1ccc(-c2ccccc2Cl)o1)N1CCCCC1`, the inhibition was 10.9%. The same measure for `O=S1(=O)CCN2C(c3cccc4ccccc34)=CSC2=N1`: 2.1%; for `COCCn1c(=O)[nH]c2cc(C(=O)NCCc3ccc(S(N)(=O)=O)cc3)ccc2c1=O`: -4.1%. The same measure for `CN1CCN(C(=O)c2cc(-c3ccco3)on2)CC1`: -0.9%; for `Cc1nc2ccccc2c(C)c1C(=O)c1ccccc1`: -1.1%. The same measure for `COc1cc(OC)cc(C(=O)N[C@H](C(=O)Nc2nnc(C3CC3)s2)C(C)C)c1`: 11.7%; for `CCOC(=O)N1CCN(S(=O)(=O)Cc2ccccc2)CC1`: 104% (active). Turning to `O=C(/C(=N/N=C/c1ccc(O)c(O)c1)c1ccccc1)c1ccccc1`, the inhibition was 30.7%. Turning to `CCc1ccc(NC(=S)NCc2ccccc2)cc1`, the inhibition is -2.6%. The result for `CCc1cccc(CC)c1NC(=O)c1cc(CN2C(=O)c3ccccc3C2=O)ccc1OC` reads 3%; that for `Cc1cccc(/C(N)=N/OC(=O)c2ccc(Br)o2)c1`, 12.6%; that for `Cn1c(=O)c(=O)n(C)c2cc(S(=O)(=O)N3CCC(Cc4ccccc4)CC3)ccc21`, 0.3%. As to `S=C(Nc1ccc(Cl)cc1)Nc1cccc2cnccc12`, the inhibition was 26.4%. The result for `Fc1ccc(F)c(C2=NNC(=Nc3ccccc3F)SC2)c1` reads 22.5%. The same measure for `O=C(Nc1nc(-c2ccccn2)cs1)C1COc2ccccc2O1` (stereo not given): -2.1%; for `O=C(CCc1ccc(Oc2cc([N+](=O)[O-])cc([N+](=O)[O-])c2)cc1)N1CCCCCC1`: 5.7%; for `CCN(CC)c1ccc(NC(=O)c2ccc(=O)[nH]c2)cc1S(=O)(=O)Nc1ccccc1OC`: 61.7% (active). The result for `CCn1c(SCC(=O)N2CCCC2)nc2c(c1=O)SC(C)C2` (stereo not given) reads 0.5%. Take `Cc1ccccc1NC(=O)C(NS(=O)(=O)c1ccc2c(c1)c(=O)n(C)c(=O)n2C)c1ccccc1` (stereo not given): the inhibition is -1.4%.

Regarding `COc1cc(C)c(NC(c2ccccc2)c2ccccc2)cc1OC`, the inhibition is 16.1%. For `CCOc1ccc(OCCn2c(=S)[nH]c3c(N)ncnc32)cc1`, the inhibition is 11%. The result for `O=[N+]([O-])c1c(NCCO)cc(N2CCC3(CC2)OCCO3)c2nonc12` reads 60.3% (active); that for `CCCCn1c(NC(=O)c2ccco2)c(S(=O)(=O)c2ccc(C)cc2)c2nc3ccccc3nc21`, 50.9% (active). Turning to `CCn1c2ccccc2c2nc3cc(C(=O)O)ccc3nc21`, the inhibition is 6.3%. The same measure for `CN=c1scc(-c2ccc(F)cc2)n1/N=C/c1ccc(O)c(O)c1`: 50.4% (active). The same measure for `O=C(COc1cccnc1[N+](=O)[O-])N1CCN(S(=O)(=O)c2ccccc2)CC1`: 12.8%. The result for `OC(CNCc1ccccc1Cl)C(F)(F)F` (stereo not given) reads 5.4%.

As for `NC1=NC(=Nc2ccc(Br)cc2)c2ccccc21`, the inhibition is -7.2%. As for `COC(=O)c1c(C(=O)OC)c2cc(C(=O)c3ccccc3)ccn2c1Cl`, the inhibition was -15.3%. The same measure for `O=C(/C=C/c1ccc(N2CCCCC2)c([N+](=O)[O-])c1)c1ccc(S(=O)(=O)N2CCCC2)cc1`: 0%. With `O=C1C(=O)c2c(C(=O)c3ccccc3)coc2-c2ccccc21`, the inhibition was 73.4% (active). The same measure for `CCOC(=O)Cc1csc(SCn2nnc3ccccc3c2=O)n1`: 1.9%; for `CC(C)(C)C1CCC(=NNC(=O)c2ccccc2-n2cccc2)CC1` (stereo not given): 21%. With `COc1ccccc1-c1nnc(SCC(=O)O)n1-c1ccccc1`, the inhibition is 0.5%. The same measure for `O=C(CN1C(=O)COc2ccccc21)NCCCN1CCN(Cc2ccccc2)CC1`: 4.6%. With `Cc1cc(NCCCN2CCOCC2)n2nc(C)c(-c3ccccc3)c2n1`, the inhibition was -1.9%.

On to `COc1ccc(CCNC(=O)C2CC(=O)N(CCc3ccccc3)C2)cc1OC` (stereo not given), for which the inhibition is 0%. The same measure for `Clc1ccccc1-c1nn2c(COc3ccccc3)nnc2s1`: 9.4%; for `CCc1nc(SC)[nH]c(=O)c1C`: -10.9%. Turning to `O=c1[nH]c2ccccc2c(O)c1O`, the inhibition was 71.8% (active).

With `CC(C)CN=Cc1c(O)c([N+](=O)[O-])cc2oc3c(c12)CCCC3`, the inhibition was 53.1% (active).

On to `COCCNC(=O)c1ccc(CN2CCOCC2)cc1`, for which the inhibition was -8.4%. The result for `Oc1ccc(Br)cc1/C=N/N1CCN(Cc2ccccc2)CC1` reads 6.6%. In the case of `C=CCn1c(SC/C=C/c2ccccc2)nnc1-c1sc(N)nc1C`, the inhibition is 13.7%. Turning to `CC(C)(C)NC(=O)Nc1ccc2nccnc2c1`, the inhibition was 4.4%. As to `COc1ccccc1N1CCN(Cc2ccc(O)c3ncccc23)CC1`, the inhibition was 55.7% (active). The result for `C=CCNC(=O)c1cc(C(=O)C(C)c2ncc(C(F)(F)F)cc2Cl)c[nH]1` (stereo not given) reads 0.9%; that for `COC(=O)/C=C1\SC(=NC(=O)c2ccc(C)cc2)NC1=O`, 3.6%.

With `CCN(CC)c1ccc(NC(=O)c2ccccc2)cc1S(=O)(=O)Nc1ccccc1OC`, the inhibition is 30.8%. The result for `O=C(CCN1CCOCC1)c1ccc(Br)cc1` reads 60.4% (active).

Turning to `O=c1[nH]c2cc3c(cc2cc1CN(Cc1cccnc1)C(=S)NCc1ccco1)OCCO3`, the inhibition is 59.7% (active).

With `O=[N+]([O-])c1ccc2c(c1)ncn2-c1ccccc1`, the inhibition is -3.3%. In the case of `COc1cccc(C2CC(=O)N3CN(c4ccccc4F)CSC3=C2C#N)c1` (stereo not given), the inhibition was 16%. Consider `Fc1ccc(C2c3cccn3CCN2C(=S)Nc2cccc(Br)c2)cc1` (stereo not given), for which the inhibition was 5.7%. On to `COc1ccccc1/C=N/NC1=NCCCCC1`, for which the inhibition is 2.7%. The result for `CCOc1ccc(OCC(=O)OCn2c(SC)nnc(C)c2=O)cc1` reads 15.9%; that for `COc1ccc(O)c(/C=N/c2sc(C)c(C)c2C#N)c1`, 53.8% (active); that for `O=C(CSc1ccc(-c2ccccn2)nn1)c1ccccc1`, -14.4%.

Regarding `CC1CC(C)(C)NC(=S)N1CCCC(=O)N1CCN(c2ccccc2F)CC1` (stereo not given), the inhibition is -3.8%. The result for `COc1ccc(/C=N/NC(=O)c2nc(-c3ccccc3)n(-c3ccccc3)n2)cc1` reads 17%. The same measure for `CCc1ccc(S(=O)(=O)/N=C2\C=CC(=O)c3ccccc32)cc1`: 6.9%. The same measure for `CCOc1ccccc1NC(=O)C1CCN(S(=O)(=O)c2c(C)nn(C)c2C)CC1`: 112% (active); for `CC(C)[C@H](NC(=O)c1ccccc1)C(=O)OCC(=O)N1CC(=O)Nc2ccccc21`: 14.2%; for `CC[n+]1ccc(/C=C2\Sc3ccccc3N2CCCS(=O)(=O)[O-])c2ccccc21`: 8.2%. For `COc1cccc(C(=O)NC(C)C(c2cccs2)N2CCN(C)CC2)c1` (stereo not given), the inhibition is 4.2%. The result for `O=[N+]([O-])c1cc2oc3c(c2c(C=NCc2ccccc2)c1O)CCCC3` reads 6.3%. For the molecule `CC1=C(C)/C(=N\OC(=O)/C=C/c2ccccc2)C=CC1=O`, the inhibition was 7.2%. The same measure for `CCOC(=O)C1=C(C)Nc2ccccc2N=C1NC(=O)Cc1ccc(Br)cc1`: 18.8%; for `O=C(O)c1cc(NCc2c(F)cccc2Cl)ccc1N1CCOCC1`: 4.6%. The result for `O=[N+]([O-])c1c(NCCCO)cc(SCc2ccco2)c2nonc12` reads 20.8%. Turning to `O=C(Nc1cc(N2CCOCC2)ncn1)c1ccc(F)cc1`, the inhibition was 5.3%. The same measure for `Cc1ccc2c(c1)sc[n+]2Cc1ccccc1`: -11.9%; for `CCOC(=O)NC1(NCc2ccccc2)Oc2ccccc2O1`: 51.2% (active); for `CCOC(=O)c1c(NC(=S)Nc2cc([N+](=O)[O-])ccc2OC)sc2c1CCCCC2`: 28.1%. On to `O=S1(=O)Nc2c(ccc3cccnc23)-c2ccccc21`, for which the inhibition is 62% (active).

Regarding `COc1ccc(NS(=O)(=O)c2ccc(N3CCOCC3)c(NC(=O)c3ccccc3Cl)c2)cc1`, the inhibition is -2.5%. As to `CCOC(=O)c1c(CN2CCC(C)CC2)oc2ccc(OC)cc12`, the inhibition was -3.3%. For the molecule `CN1CCc2cccc3c2[C@@H]1Cc1ccc(O)c(O)c1-3`, the inhibition is 64.3% (active). The same measure for `CCN1CCN(CCCNC(=O)C(=O)c2c(C)[nH]c3ccccc23)CC1`: -6.7%; for `Cc1[nH]nc2c1C(c1ccco1)C(C#N)=C(N)O2` (stereo not given): -18%.

`Cc1ccc(C(=O)N/N=C/c2ccc(-c3ccccc3[N+](=O)[O-])o2)cn1`: the inhibition was 52.2% (active). The same measure for `O=C(CCNc1ccc(Cc2ccncc2)cc1)c1cccc([N+](=O)[O-])c1`: 43.5%; for `O=C(C1=C[C@@H](C2CCCCC2)C[C@@H](OCc2ccc(CO)cc2)O1)N1CCN(Cc2ccc3c(c2)OCO3)CC1`: 19.6%; for `COc1ccc(C(c2sc3nc(C)nn3c2O)N2CCc3ccccc3C2)cc1` (stereo not given): 72.5% (active). The same measure for `CCN=c1scc(C)n1/N=C/c1ccsc1`: -6.7%; for `S=C(Nc1cccc(Cl)c1)Nc1cccc2cnccc12`: 57.2% (active); for `Cc1ccc(NC(=O)CSc2nnc(C)c(=O)n2N)cc1`: -5.9%. The same measure for `Cc1c(Br)c([N+](=O)[O-])nn1CC(=O)NCc1ccccc1`: 1.2%. For `C/C(=N\NC(=O)COc1ccc(C(C)(C)C)cc1)c1ccc2c(c1)OCCO2`, the inhibition was 19%.

For `c1ccc(Cc2nnc3sc(-c4cccs4)nn23)cc1`, the inhibition was 8.2%.

On to `Oc1ccc(F)c2cccnc12`, for which the inhibition is 50.9% (active).

Regarding `N#CC(C(=O)NC1CCCCC1)c1nc2ccccc2nc1N1CCN(c2ccc(F)cc2)CC1` (stereo not given), the inhibition is 7.4%.

As to `Cc1cnccc1CN(C)Cc1cn(C)nc1-c1ccc(Oc2ccccc2)cc1`, the inhibition was 14.4%. Take `COc1cccc(C2C(C(=O)Nc3nc4ccccc4s3)=C(C)NC3=C2C(=O)CC(C)(C)C3)c1OC` (stereo not given): the inhibition is -10.5%.

As a reminder, the inhibition is the change of the read-out against control, counted positive when it falls.
